Hit rate of the full screen: of about 13,000 compounds, about 3,200 (25%) showed an effect of 50% or more. This is one part of the list.
Each molecule was assayed on P. falciparum stage V gametocytes. Settings: 48 h, 5 µM; inhibitor.
Design: BacTiter-Glo ATP luminescence viability of purified stage V gametocytes in 384-well plates, per cent inhibition versus DMSO

SMILES | % Inhibition
CC1(C)CCC(C)(C)c2c1ccc(C1CCN(CCCCNC(=O)c3ccc(-c4ccc(Cl)cc4)cc3)CC1)c2O [TCMDC-135483] | 86.31%
CC(O)C1CCCCN1C(=O)c1ccc(-c2cccc(-c3nc4cc(F)ccc4[nH]3)c2)cc1 (centres unmarked) [TCMDC-132333] | 18.43%
COC(=O)c1ccc(CC(C)NCC(O)c2cc(Cl)c(N)c(Cl)c2)cc1 (centres unmarked) [TCMDC-131421] | 9.503%
NC(=O)c1cccc(C(=O)Nc2cccc(-c3ccc(-c4nc5ccc(C(F)(F)F)cc5[nH]4)cc3)c2)c1 [TCMDC-132202] | -50.53%
FC(F)(F)c1ccc2nc(-c3ccc(-c4cccc(CN5CCN(c6ccncc6)CC5)c4)cc3)[nH]c2c1 [TCMDC-132916] | 2.402%
CC(=O)c1cccc(NC(=O)NC2CCN(CCCCCNC(=O)/C=C/c3ccc(Cl)c(Cl)c3)CC2)c1 [TCMDC-135716] | -43.54%
O=C(C=Cc1cccs1)Nc1ccc(-c2nc3ccccc3[nH]2)cc1 [TCMDC-123926] | -97.24%
N=C(N)c1ccc(NC(=O)Cc2nc3ccc(C(=N)N)cc3[nH]2)cc1 [TCMDC-131867] | 10.64%
NC(N)=NN=Cc1ccc2c(c1)Cc1ccccc1-2 [TCMDC-137360] | -2.51%
Cc1ccc(-n2cc(CNCCc3ncc(C)[nH]3)c(-c3ccc(F)cc3)n2)cc1 [TCMDC-124685] | 44.13%
O=C(/C=C/c1ccc(Cl)cc1)NCCCCCN1CCC(C(=O)Nc2ccc(Cl)c(Cl)c2)CC1 [TCMDC-136123] | -40.47%
CCNc1cc(C)nc(Nc2ccc(C)cc2)n1 [TCMDC-134007] | 5.581%
Cc1cccc2nc(-c3ccc(-c4ccc(CNCCNC(=O)c5ccnn5C)cc4)cc3)[nH]c12.O=C(O)C(F)(F)F [TCMDC-133017] | 85.49%
O=C(Nc1cccc(CN2CCCN(Cc3cccc(Cl)c3)CC2)c1)c1ccc(-c2ccccc2)cc1 [TCMDC-141837] | -76.33%
COc1ccc(Cc2cnc3nc(N)nc(N)c3c2C)cc1OC [TCMDC-138057] | 6.807%
Cc1cc(-c2ccc3c(c2)CCN(CCC2CCC(NC(=O)/C=C/c4ccccc4F)CC2)CC3)on1 (centres unmarked) [TCMDC-139974] | -78.86%
OC(c1ccc(Cl)cc1)(c1ccc(Cl)cc1)C(c1ccc(Cl)cc1)n1ccnc1 (centres unmarked) [TCMDC-125069] | 44.24%
Cl.Nc1nc(Nc2cccc(O)c2)nc2ccccc12 [TCMDC-124459] | 5.684%
Nc1nc(N)c(-c2ccccc2)c(=O)[nH]1 [TCMDC-137349] | 4.514%
CN1CCCC1CCOc1ccc2c(c1)N(C(=O)Nc1cc(Br)cc(C(F)(F)F)c1)CC2 (centres unmarked) [TCMDC-140247] | 47.25%
CC[C@@H]([C@@H](CC(C)C)C(=O)N[C@@H](CCCCNC(=O)OCc1ccccc1)C(=O)Nc1ccccn1)N(O)C=O [TCMDC-137163] | 20.28%
Cc1cc(NC2CCN(Cc3ccccc3)CC2)nc(NCCCCc2ccccc2)n1 [TCMDC-138304] | 79.92%
CN1CCN(CCCN(Cc2csc(-c3ccc(CNCc4ccccc4)cc3)n2)C(=O)c2cc(F)cc(F)c2)CC1 [TCMDC-141812] | 50.04%
O=S(=O)(Nc1ccc(-c2ccc(CN3CCCC3)cc2)cc1)c1cccc2cccnc12 [TCMDC-136475] | 27.58%

SMILES | % Inhibition
COc1ccc2nccc([C@@H](O)CN3CCC(NC(=O)c4ccc(Cl)c(OC)c4)CC3)c2c1 [TCMDC-141113] | -17.86%
CCC(C)(C)C1CCc2[nH]c3ccccc3c(=O)c2C1 (stereo not drawn) [TCMDC-125226] | 30.2%
CC(CNC(=O)C(c1cc2ccccc2o1)N1CCN(C(c2ccccc2)c2ccccc2)CC1)c1ccccc1 (stereo not drawn) [TCMDC-141010] | 11.08%
N#Cc1cccc(C(=O)Nc2ccc(-c3cccc(CN4CCC(O)CC4)c3)cc2)c1 [TCMDC-132670] | -58.6%
CCc1cc(-c2n[nH]c(C(F)(F)F)c2-c2ccccc2)c(O)cc1OC [TCMDC-123700] | 70.95%
Cc1cc(N2CCCC2)nc(Nc2ccc(NC(=O)c3ccco3)cc2)n1 [TCMDC-124965] | -16.57%
O=c1cc(NCCCNCc2cc(C(F)(F)F)ccc2Cl)[nH]c2ccccc12 [TCMDC-139422] | 4.715%
N#CC(NC(=O)C=Cc1ccccc1)c1ccccc1 (stereo not drawn) [TCMDC-131635] | -0.4742%
CCN(CC)C(=O)c1cccc(C=Cc2ccc(-c3c(C)[nH]c(C)c(Cl)c3=O)cc2)c1 [TCMDC-135819] | 53.1%
CCNc1cc(C(=O)N[C@@H](Cc2ccccc2)[C@H](O)CNC(C)C)cc(N2CC(c3ccccc3)CCS2(=O)=O)c1 (some centres unmarked) [TCMDC-134660] | 43.25%
O=C(Nc1ccc(OC2CCN(Cc3ccsc3)C2)c(Cl)c1)c1ccco1 (centres unmarked) [TCMDC-133950] | 41.88%
Cc1cccc2[nH]c(-c3cccc(-c4cccc(CNCc5ccccc5)c4)c3)nc12 [TCMDC-132713] | 10.68%
CCCN(CCC)C(=O)c1cc(C(=O)N[C@@H](Cc2ccccc2)[C@H](O)CNC(C)(C)c2cccc(C(F)(F)F)c2)cc(N2CCCCS2(=O)=O)c1 [TCMDC-134675] | 20.25%
Oc1ccc(Cl)cc1Nc1nc(C(F)(F)F)nc2ccccc12 [TCMDC-125147] | -61.42%
CNC(=O)c1cc(S(=O)(=O)N2CCN(c3ccccn3)CC2)cs1 [TCMDC-124847] | 78.13%
Cc1ccc(F)cc1S(=O)(=O)Nc1cccc(CCN2CCC(N3CCCCC3)CC2)c1 [TCMDC-134068] | 67.59%
CC(=O)Nc1cccc(C(=O)Nc2ccc(-c3ccc(-c4nc5cccc(C)c5[nH]4)s3)cc2)c1 [TCMDC-132143] | -2.133%
Cn1cncc1C(=O)Nc1ccc(-c2ccc(-c3nc4ccc(C(F)(F)F)cc4[nH]3)cc2)cc1 [TCMDC-137065] | -63.66%
COc1ccc(-c2ccc(NC(=O)c3ccc(C#N)cc3)cc2)cc1CN1CCCN(C)CC1 [TCMDC-132517] | 41.17%
COC1(C)Oc2ccc3cccc([N+](=O)[O-])c3c2C1=O (centres unmarked) [TCMDC-131378] | -5.605%
Nc1nccc2ccc(-c3ccc(NC(=O)Nc4cc(C(F)(F)F)ccc4F)cc3)cc12 [TCMDC-133422] | 80.96%
Cc1ccccc1C(O)CNc1ccnc(Nc2cccc(C#N)c2)n1 (centres unmarked) [TCMDC-136566] | 9.635%
COc1cc2nc(NCCCN3CCCCC3)nc(NCc3ccccc3)c2cc1OC [TCMDC-132012] | 112.9%

Source: publication PMC4552634, “A New Set of Chemical Starting Points with Plasmodium falciparum Transmission-Blocking Potential for Antimalarial Drug Discovery” (PLoS ONE, 2015)
